From PubChem BioAssay (NCATS)
A number with no mark means an inactive call. Inconclusive results are not listed. Where a call stands in place of a potency, no number is given. Active and inactive are the calls of the source. Unless noted, the call rests on the fitted dose curve; in most records, active means well fitted curve in the direction sought with a large enough effect; inconclusive means small, poorly fitted or top-dose-only effect, or another doubt; inactive means no such curve, though single readings can be large; an effect the other way counts as inactive or inconclusive.

Experiments:
[1] = qHTS to identify inhibitors of the type 1 interferon - major histocompatibility complex class I in skeletal muscle: primary screen against the NCATS LOPAC collection (AID 1347405);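 further: lytic HiBiT luminescence reporting HLA-B protein level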; further: potency means the concentration at half of the fitted maximal effect
Summary of the method: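 Immortalized human C25cl48 myoblasts with HiBiT knocked into endogenous HLA-B*08:01 were stimulated with 4.0 ng/ml IFN-beta and given compounds in a 7-point, 1:4.3 titration from 46 uM final; after 24 hrs, lytic HiBiT luminescence was read.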

[2] = qHTS to identify inhibitors of the type 1 interferon - major histocompatibility complex class I in skeletal muscle: primary screen against the NCATS Pharmaceutical Collection (AID 1347407);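 further: luminescence of HiBiT knocked into endogenous HLA-B as interferon-induced MHC class I level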; further: potency means the concentration at half of the fitted maximal effect
Summary of the method: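 Compounds […] were added to CRISPR-engineered HLA-B-HiBiT C25cl48 human myoblasts with 4.0 ng/ml IFN-beta. After 24 hrs at 37 C, cells were lysed and HiBiT luminescence measured.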

[3] = qHTS for inhibitors of adenylyl cyclases using a fission yeast platform: a pilot screen against the NCATS LOPAC library (AID 1347410)
Summary of the method: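 GFP from fbp1-GFP reporter, read by Acumen laser cytometry, indicates AC inhibition in fission yeast expressing AC9, GNAS and PDE4D2. Cells grown 18 h in the dark at 30C with compounds, final up to 57 uM.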

[4] = biological target: Protein phosphatase 1D (Homo sapiens) (UniProt O15297); assay: RapidFire Mass Spectrometry qHTS Assay for Modulators of WT P53-Induced Phosphatase 1 (WIP1) (AID 1347424);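 further: amount of dephosphorylated VEPPL-S-QETFS peptide product formed by WIP1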; further: potency means the concentration at half of the fitted maximal effect; on activity change, negative = inhibition: series mostly up to about 63 µM
Chain of Protein phosphatase 1D (Homo sapiens) (O15297 whole entry, looked up): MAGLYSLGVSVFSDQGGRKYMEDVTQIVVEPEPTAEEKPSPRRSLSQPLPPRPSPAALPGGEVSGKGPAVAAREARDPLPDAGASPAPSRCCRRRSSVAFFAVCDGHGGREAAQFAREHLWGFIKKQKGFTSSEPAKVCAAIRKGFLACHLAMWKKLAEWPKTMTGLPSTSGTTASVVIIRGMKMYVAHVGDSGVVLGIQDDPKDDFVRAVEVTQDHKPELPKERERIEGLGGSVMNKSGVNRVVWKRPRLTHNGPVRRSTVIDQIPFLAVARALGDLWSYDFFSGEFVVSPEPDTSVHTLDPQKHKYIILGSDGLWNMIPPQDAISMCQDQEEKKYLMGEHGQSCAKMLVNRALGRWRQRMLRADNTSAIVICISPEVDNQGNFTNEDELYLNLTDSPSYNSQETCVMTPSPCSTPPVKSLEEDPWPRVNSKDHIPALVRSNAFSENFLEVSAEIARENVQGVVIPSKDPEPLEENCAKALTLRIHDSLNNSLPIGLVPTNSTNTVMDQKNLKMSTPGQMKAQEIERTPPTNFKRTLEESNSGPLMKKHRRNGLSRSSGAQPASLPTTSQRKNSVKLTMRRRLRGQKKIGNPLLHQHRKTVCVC
Summary of the method: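 WIP1 (10 nM final) was preincubated 1 h at room temperature with compounds in Tris-HCl pH 7.5, 30 mM MgCl2, TCEP, EGTA, BSA; 2 uM VEPPL-pS-QETFS phosphopeptide was added for 5 min, quenched with formic acid, and dephosphorylated product quantified by RapidFire MS.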

[5] = biological target: Protein phosphatase 1D (Homo sapiens) (UniProt O15297); assay: Rhodamine-PBP qHTS Assay for Modulators of WT P53-Induced Phosphatase 1 (WIP1) (AID 1347425)
Summary of the method: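 5 nM WIP1 + 10 uM Rh-PBP, 50 mM Tris pH 7.5, 30 mM MgCl2, 1 mM TCEP, 0.1 mM EGTA, BSA; cpds pinned, 1 hr RT; + 10 uM phosphopeptide; fluorescence 1-min reads x 11 min; delta = f1 - f0.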

[6] = Validation qHTS assay for inhibitors of Activation Induced Cytidine Deaminase (AID): UDG Counterscreen signal (AID 1347427)
Summary of the method: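 Counterscreen read of UDG activity (2 U/mL, 4/3x) in the FRET deamination format with AID (1 uM, 4/3x), DJC20/DJC23 substrates (250 nM, 4x), 4 h at room temperature. NaOH stop, fluorescence at 560 ex/665 em.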

[7] = biological target: Single-stranded DNA cytosine deaminase (Homo sapiens) (UniProt Q9GZX7); assay: Validation qHTS assay for inhibitors of Activation Induced Cytidine Deaminase (AID): AID signal (AID 1347429)
Chain of Single-stranded DNA cytosine deaminase (Homo sapiens) (Q9GZX7 whole entry, looked up): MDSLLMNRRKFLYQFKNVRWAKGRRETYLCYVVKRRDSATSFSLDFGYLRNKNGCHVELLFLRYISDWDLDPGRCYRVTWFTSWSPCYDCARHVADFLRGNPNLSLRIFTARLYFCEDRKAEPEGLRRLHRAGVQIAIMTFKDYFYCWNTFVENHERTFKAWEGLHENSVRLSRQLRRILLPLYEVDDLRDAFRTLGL
Summary of the method: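 AID and UDG were combined and compounds added at final up to 114 uM, then DJC20/DJC23 FRET substrate was added for 4 hr at room temperature. NaOH was then added for 30 min before fluorescence was read at 540/590 nm.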

[8] = Primary qHTS for inhibitors of SARS-S pseudo-typed particle cell entry (AID 1479145; calls by dose curve; further: series mostly up to about 57 µM; nearly all actives have a fitted effect of over 45% in size)
[9] = Redox Reaction Profiling qHTS: Assay Interference Panel against the NCATS CANVASS Library (AID 1347401)
Summary of the method: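 Resazurin (5 uM) conversion to resorufin measured with 200 uM DTT in 50 mM HEPES pH 7.3, 50 mM NaCl. Compounds tested in 11-point qHTS series. Fluorescence (ex 525/em 598 nm) read before and after 15 min dark incubation.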

[10] = qHTS for inhibitors of Rabies Virus screened against the NCATS CANVASS Library (AID 1347402; calls by dose curve; further: series mostly up to about 46 µM)

Q: What does the source list for CCC1(C2=NCCN2)Cc2ccccc2O1 (configuration not stated)?
A: Potency [1]: inactive; Potency [2]: inactive; outcome [3]: inactive; Potency [4]: inactive; outcome [5]: inactive; outcome [6]: inactive; outcome [7]: inactive

Q: Which results are given for NP(N)(=O)NC(=O)c1ccc(F)cc1?
A: Potency [2]: inactive; Potency [4]: inactive

Q: Which Potency [1] does the source give for CNCC(O)c1ccc(O)cc1 (configuration not stated) here?
A: inactive

Q: What about the Potency [2] of the same compound?
A: inactive

Q: And the outcome [3]?
A: inactive

Q: And the Potency [4]?
A: inactive

Q: And the outcome [5]?
A: inactive

Q: And the outcome [6]?
A: inactive

Q: And the outcome [7]?
A: inactive

Q: Which Potency [1] does the source give for Nc1ccncc1 here?
A: inactive

Q: What about the Potency [2] of the same compound?
A: inactive

Q: What about the outcome [3] of the same compound?
A: inactive

Q: What about the Potency [4] of the same compound?
A: inactive

Q: And the outcome [5]?
A: inactive

Q: What about the outcome [6] of the same compound?
A: inactive

Q: And the outcome [7]?
A: inactive

Q: And the Potency [8]?
A: inactive

Q: What does the source list for NCC(O)c1ccc(O)cc1 (configuration not stated)?
A: outcome [9]: inactive; outcome [10]: inactive; Potency [1]: inactive; Potency [2]: inactive; outcome [3]: inactive; Potency [4]: inactive; outcome [5]: inactive; outcome [6]: inactive; outcome [7]: inactive; Potency [8]: inactive

Q: For Cn1c(CCCC(=O)O)nc2cc(N(CCCl)CCCl)ccc21, which Potency [1] is on record?
A: inactive

Q: And the Potency [2]?
A: inactive

Q: What about the outcome [3] of the same compound?
A: inactive

Q: And the Potency [4]?
A: inactive

Q: And the outcome [5]?
A: inactive

Q: With Cc1ccc(S(=O)(=O)N[C@@H](CCCCN)C(=O)CCl)cc1 as the compound, how does the Potency [1] read?
A: inactive

Q: What about the Potency [2] of the same compound?
A: inactive

Q: And the outcome [3]?
A: inactive

Q: And the Potency [4]?
A: inactive

Q: What about the outcome [5] of the same compound?
A: inactive

Q: And the outcome [6]?
A: inactive

Q: What about the outcome [7] of the same compound?
A: inactive

Q: Which Potency [1] does the source give for N#CC(C#N)=Cc1ccc(O)c(O)c1 here?
A: inactive

Q: What about the Potency [2] of the same compound?
A: inactive

Q: And the outcome [3]?
A: inactive

Q: What about the Potency [4] of the same compound?
A: inactive

Q: What about the outcome [5] of the same compound?
A: inactive

Q: What about the outcome [6] of the same compound?
A: inactive

Q: What about the outcome [7] of the same compound?
A: inactive

Q: Which Potency [1] does the source give for CC[C@@H](CO)NC(=O)[C@@H]1C=C2c3cccc4[nH]cc(c34)C[C@H]2N(C)C1 here?
A: inactive

Q: What about the Potency [2] of the same compound?
A: inactive

Q: What about the outcome [3] of the same compound?
A: inactive

Q: And the Potency [4]?
A: inactive

Q: What about the outcome [5] of the same compound?
A: inactive

Q: What about the outcome [6] of the same compound?
A: inactive

Q: And the outcome [7]?
A: inactive

Q: What about the Potency [8] of the same compound?
A: inactive

Q: Which results are given for NCC(CC(=O)O)c1ccc(Cl)cc1 (configuration not stated)?
A: Potency [1]: inactive; activity change, negative = inhibition [2]: 3.65% [at 0.727 µM]; outcome [3]: inactive; activity change, negative = inhibition [4]: -7.37% [at 0.505 µM]; activity change, negative = inhibition [5]: 1.39% [at 0.575 µM]; outcome [6]: inactive; outcome [7]: inactive; activity change, negative = inhibition [8]: -11.8% [at 0.573 µM]

Q: Which Potency [2] does the source give for NCCc1cc(O)c(O)cc1O here?
A: inactive

Q: What does the source list for CC(=O)[C@H]1CC[C@H]2[C@@H]3CC[C@H]4C[C@](C)(O)CC[C@]4(C)[C@H]3CC[C@]12C?
A: Potency [1]: inactive; Potency [2]: inactive; outcome [3]: inactive; Potency [4]: inactive; outcome [5]: inactive; outcome [6]: inactive; outcome [7]: inactive

Q: For Cc1cccc(C)c1NC(=O)CN1CCCC1=O, which Potency [1] is on record?
A: inactive

Q: And the Potency [2]?
A: inactive

Q: And the outcome [3]?
A: inactive

Q: And the Potency [4]?
A: inactive

Q: And the outcome [5]?
A: inactive

Q: What about the outcome [6] of the same compound?
A: inactive

Q: What about the outcome [7] of the same compound?
A: inactive

Q: Which Potency [2] does the source give for N[C@@H](Cc1ccc(Oc2cc(I)c(O)c(I)c2)c(I)c1)C(=O)O here?
A: inactive

Q: And the Potency [4]?
A: 12.6 µM (active)

Q: Which Potency [1] does the source give for Cc1ncc(CNC(=O)N(CCCl)N=O)c(N)n1 here?
A: inactive

Q: What about the Potency [2] of the same compound?
A: inactive

Q: What about the outcome [3] of the same compound?
A: inactive

Q: And the Potency [4]?
A: inactive

Q: What about the outcome [5] of the same compound?
A: inactive

Q: And the outcome [6]?
A: inactive

Q: What about the outcome [7] of the same compound?
A: inactive

Q: And the Potency [8]?
A: inactive

Q: What does the source list for CN1C[C@H](CNC(=O)OCc2ccccc2)C[C@@H]2c3cccc4c3c(cn4C)C[C@H]21?
A: Potency [1]: inactive; Potency [2]: inactive; outcome [3]: inactive; Potency [4]: inactive; outcome [5]: inactive; outcome [6]: inactive; outcome [7]: inactive

Q: Which results are given for O=c1oc2ccccc2c(O)c1C(CC(O)c1ccc(-c2ccc(Br)cc2)cc1)c1ccccc1 (configuration not stated)?
A: Potency [2]: inactive; Potency [4]: 8.91 µM (active)

Q: For CC[C@@H](CO)NC(=O)[C@@H]1C=C2c3cccc4c3c(cn4C)C[C@H]2N(C)C1, which Potency [1] is on record?
A: inactive

Q: And the Potency [2]?
A: inactive

Q: And the outcome [3]?
A: inactive

Q: What about the Potency [4] of the same compound?
A: inactive

Q: What about the outcome [5] of the same compound?
A: inactive

Q: And the outcome [6]?
A: inactive

Q: And the outcome [7]?
A: inactive

Q: And the Potency [8]?
A: inactive

Q: For CC(C)=CCOc1c2occc2cc2ccc(=O)oc12, which Potency [1] is on record?
A: inactive

Q: What about the Potency [2] of the same compound?
A: inactive

Q: And the outcome [3]?
A: inactive

Q: What about the Potency [4] of the same compound?
A: inactive

Q: And the outcome [5]?
A: inactive

Q: What about the outcome [6] of the same compound?
A: inactive

Q: What about the outcome [7] of the same compound?
A: inactive

Q: Which Potency [2] does the source give for O=c1[nH]c2ccccc2n1CCCN1CCC(n2c(=O)[nH]c3cc(Cl)ccc32)CC1 here?
A: inactive

Q: What about the outcome [3] of the same compound?
A: inactive

Q: And the Potency [4]?
A: inactive

Q: And the outcome [5]?
A: inactive

Q: And the outcome [6]?
A: inactive

Q: And the outcome [7]?
A: inactive

Q: For COc1ccccc1N1CCNCC1, which Potency [1] is on record?
A: inactive

Q: And the Potency [2]?
A: inactive

Q: And the outcome [3]?
A: inactive

Q: What about the Potency [4] of the same compound?
A: inactive

Q: And the outcome [5]?
A: inactive

Q: And the outcome [6]?
A: inactive

Q: And the outcome [7]?
A: inactive

Q: With C[C@@H]1O[C@@H](O[C@H]2C[C@@H](O)[C@]3(CO)[C@H]4[C@H](O)C[C@]5(C)[C@@H](C6=CC(=O)OC6)CC[C@]5(O)[C@@H]4CC[C@]3(O)C2)[C@H](O)[C@H](O)[C@H]1O as the compound, how does the Potency [1] read?
A: 0.0447 µM (active)

Q: And the Potency [2]?
A: 0.0528 µM (active)

Q: What about the outcome [3] of the same compound?
A: inactive

Q: And the Potency [4]?
A: inactive

Q: What about the outcome [5] of the same compound?
A: inactive

Q: And the outcome [6]?
A: inactive

Q: And the outcome [7]?
A: inactive

Q: What about the Potency [8] of the same compound?
A: inactive

Q: Which Potency [1] does the source give for CC(=O)[C@H]1CC[C@H]2[C@@H]3CC[C@H]4C[C@H](O)CC[C@]4(C)[C@H]3C(=O)C[C@]12C here?
A: inactive

Q: What about the Potency [2] of the same compound?
A: inactive

Q: And the outcome [3]?
A: inactive

Q: And the Potency [4]?
A: inactive

Q: And the outcome [5]?
A: inactive

Q: What about the outcome [6] of the same compound?
A: inactive

Q: What about the outcome [7] of the same compound?
A: inactive

Q: What does the source list for NN=C(N)N?
A: Potency [1]: inactive; Potency [2]: inactive; outcome [3]: inactive; Potency [4]: inactive; outcome [5]: inactive; outcome [6]: inactive; outcome [7]: inactive

Q: Which results are given for Cc1cccc(C)c1NC1=NCCCS1?
A: Potency [1]: inactive; Potency [2]: inactive; outcome [3]: inactive; Potency [4]: inactive; outcome [5]: inactive; outcome [6]: inactive; outcome [7]: inactive

Q: What does the source list for c1ccc2c(c1)OCC(C1=NCCN1)O2 (configuration not stated)?
A: Potency [2]: inactive; outcome [3]: inactive; Potency [4]: inactive; outcome [5]: inactive; outcome [6]: inactive; outcome [7]: inactive

Q: What does the source list for CC[N+]1(C)CCCC(OC(=O)C(O)(c2ccccc2)c2ccccc2)C1 (configuration not stated)?
A: Potency [2]: inactive; Potency [4]: inactive; outcome [5]: inactive

Q: For Clc1ccc(CCC(Cn2ccnc2)Sc2c(Cl)cccc2Cl)cc1 (configuration not stated), which Potency [2] is on record?
A: inactive

Q: What about the Potency [4] of the same compound?
A: inactive

Q: And the outcome [5]?
A: inactive
